# Targets with a hit are over-represented here; the source holds about 8,800 in all. About 0.5% of all pairs of compound and target were hits. Unmarked numbers belong to inactive results.
# Experiments:
# Test in all cases: log2 fold change, soluble protein after heating vs DMSO (PISA); higher = thermal stabilisation; K562 lysate, 10 uM; active = over 0.2 and 3.5 SD of the protein, either way, in both replicates (recomputed)
# [1] = compound: C1=CC=C(C=C1)[C@H](COC2=CC3=C(C=C2)NC(=O)N3)NC(=O)C4=CC=CN(C4=O)CC5=CC(=C(C=C5)F)F
# How it was run: (§1)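 K562 pellets were dounce-homogenised in PBS pH 7.4 containing 1 mM MgCl2, and the crude extract, at 1 mg/mL protein, was exposed to 10 μM compound for 30 min. Aliquots were heated for 3 min across 48°C-58°C, pooled, brought to 0.5% NP-40 at 4°C and spun at 21,000xg for 90 min, with the supernatant taken as soluble protein. TMTpro 16plex LC-MS/MS with equalised channel sums quantified that protein. Values are log-two fold changes in thermal stability relative to solvent controls, taken from duplicates.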
# [2] = compound: CC1=C(SC2=C1C(=N[C@H](C3=NN=C(N32)C)CC(=O)N)C4=CC=C(C=C4)Cl)C
# How it was run: as §1
# [3] = compound: CC1=C2C(=CC=C1)N=C(N(C2=O)C3=CC=CC=C3C)CN4C=NC5=C(N=CN=C54)N
# How it was run: as §1
# [4] = compound: Cc1sc2c(c1C)C(c1ccc(Cl)cc1)=N[C@@H](CC(=O)OC(C)(C)C)c1nnc(C)n1-2
# How it was run: as §1
# [5] = compound: c1ccc([C@@H]2C[C@H]2NC2CCNCC2)cc1
# How it was run: as §1
# Sequence of UniProt Q9NRP7 (Q9NRP7 whole entry, looked up): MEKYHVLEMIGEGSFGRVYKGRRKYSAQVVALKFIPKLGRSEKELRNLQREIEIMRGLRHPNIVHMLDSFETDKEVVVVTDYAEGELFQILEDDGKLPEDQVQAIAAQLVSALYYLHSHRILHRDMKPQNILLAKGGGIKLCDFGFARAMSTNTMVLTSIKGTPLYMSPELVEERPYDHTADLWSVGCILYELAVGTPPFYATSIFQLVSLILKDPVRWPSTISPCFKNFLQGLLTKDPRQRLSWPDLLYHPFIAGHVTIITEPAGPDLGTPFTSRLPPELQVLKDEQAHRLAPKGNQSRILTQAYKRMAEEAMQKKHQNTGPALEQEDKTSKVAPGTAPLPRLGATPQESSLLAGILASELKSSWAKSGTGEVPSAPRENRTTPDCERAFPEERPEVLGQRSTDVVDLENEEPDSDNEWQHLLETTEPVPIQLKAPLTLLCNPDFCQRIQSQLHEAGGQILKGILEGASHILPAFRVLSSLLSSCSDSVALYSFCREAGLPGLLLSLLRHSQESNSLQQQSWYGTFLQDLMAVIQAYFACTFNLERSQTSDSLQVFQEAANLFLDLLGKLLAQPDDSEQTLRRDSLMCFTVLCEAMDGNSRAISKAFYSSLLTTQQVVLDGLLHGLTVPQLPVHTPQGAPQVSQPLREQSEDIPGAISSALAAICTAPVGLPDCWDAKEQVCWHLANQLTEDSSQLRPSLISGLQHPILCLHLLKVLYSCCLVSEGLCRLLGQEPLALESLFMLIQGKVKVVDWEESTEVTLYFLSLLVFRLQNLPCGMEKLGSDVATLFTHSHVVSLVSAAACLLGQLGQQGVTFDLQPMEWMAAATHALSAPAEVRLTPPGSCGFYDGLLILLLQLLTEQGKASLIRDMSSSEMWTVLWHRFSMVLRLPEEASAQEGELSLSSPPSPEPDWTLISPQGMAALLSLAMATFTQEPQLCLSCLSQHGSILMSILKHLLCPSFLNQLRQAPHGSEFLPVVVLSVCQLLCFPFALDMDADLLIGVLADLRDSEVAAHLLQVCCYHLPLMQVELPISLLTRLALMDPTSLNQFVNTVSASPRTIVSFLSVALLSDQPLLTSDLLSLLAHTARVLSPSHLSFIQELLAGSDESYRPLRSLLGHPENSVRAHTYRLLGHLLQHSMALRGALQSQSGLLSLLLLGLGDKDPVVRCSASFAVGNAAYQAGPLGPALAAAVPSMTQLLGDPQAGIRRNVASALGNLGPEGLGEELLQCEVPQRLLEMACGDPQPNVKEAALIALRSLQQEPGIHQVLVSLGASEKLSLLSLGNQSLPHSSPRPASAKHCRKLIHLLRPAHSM
# Sequence of UniProt Q13148 (Q13148 whole entry, looked up): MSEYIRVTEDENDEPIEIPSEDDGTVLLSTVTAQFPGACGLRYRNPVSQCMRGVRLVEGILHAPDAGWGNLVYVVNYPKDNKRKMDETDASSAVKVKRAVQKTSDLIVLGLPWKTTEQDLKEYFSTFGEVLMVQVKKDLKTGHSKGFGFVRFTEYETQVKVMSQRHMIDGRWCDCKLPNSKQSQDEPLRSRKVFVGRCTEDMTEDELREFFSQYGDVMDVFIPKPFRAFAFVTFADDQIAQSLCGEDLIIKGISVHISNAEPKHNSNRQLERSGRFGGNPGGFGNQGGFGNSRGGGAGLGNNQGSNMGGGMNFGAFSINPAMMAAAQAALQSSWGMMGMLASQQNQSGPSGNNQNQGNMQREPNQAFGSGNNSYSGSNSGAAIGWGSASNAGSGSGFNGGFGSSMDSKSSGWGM
# Sequence of UniProt Q6P1M0 (Q6P1M0 whole entry, looked up): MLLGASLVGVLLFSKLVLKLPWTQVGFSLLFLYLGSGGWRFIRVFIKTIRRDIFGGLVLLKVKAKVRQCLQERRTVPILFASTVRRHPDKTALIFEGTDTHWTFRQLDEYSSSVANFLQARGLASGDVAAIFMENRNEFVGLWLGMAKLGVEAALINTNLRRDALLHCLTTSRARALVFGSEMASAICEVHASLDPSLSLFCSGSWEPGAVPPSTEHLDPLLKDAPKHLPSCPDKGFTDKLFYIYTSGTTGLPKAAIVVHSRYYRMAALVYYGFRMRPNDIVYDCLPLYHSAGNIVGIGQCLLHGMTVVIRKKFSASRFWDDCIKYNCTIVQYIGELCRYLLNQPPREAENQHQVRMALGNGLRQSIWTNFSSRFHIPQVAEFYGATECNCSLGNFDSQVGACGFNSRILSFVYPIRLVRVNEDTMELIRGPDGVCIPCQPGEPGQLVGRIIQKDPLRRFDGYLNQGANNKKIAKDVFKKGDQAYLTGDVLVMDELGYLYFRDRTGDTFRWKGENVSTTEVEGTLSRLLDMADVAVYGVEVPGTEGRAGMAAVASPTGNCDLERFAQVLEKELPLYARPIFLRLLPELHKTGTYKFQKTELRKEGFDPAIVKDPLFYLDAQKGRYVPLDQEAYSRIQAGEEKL
# Sequence of UniProt Q9NP77 (Q9NP77 whole entry, looked up): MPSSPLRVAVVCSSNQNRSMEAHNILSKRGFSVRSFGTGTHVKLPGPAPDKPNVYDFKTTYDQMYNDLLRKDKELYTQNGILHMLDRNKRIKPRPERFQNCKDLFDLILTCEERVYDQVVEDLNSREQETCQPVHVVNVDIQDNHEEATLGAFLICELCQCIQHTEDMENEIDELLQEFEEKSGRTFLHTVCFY
# Sequence of UniProt Q9BXS9 (Q9BXS9 whole entry, looked up): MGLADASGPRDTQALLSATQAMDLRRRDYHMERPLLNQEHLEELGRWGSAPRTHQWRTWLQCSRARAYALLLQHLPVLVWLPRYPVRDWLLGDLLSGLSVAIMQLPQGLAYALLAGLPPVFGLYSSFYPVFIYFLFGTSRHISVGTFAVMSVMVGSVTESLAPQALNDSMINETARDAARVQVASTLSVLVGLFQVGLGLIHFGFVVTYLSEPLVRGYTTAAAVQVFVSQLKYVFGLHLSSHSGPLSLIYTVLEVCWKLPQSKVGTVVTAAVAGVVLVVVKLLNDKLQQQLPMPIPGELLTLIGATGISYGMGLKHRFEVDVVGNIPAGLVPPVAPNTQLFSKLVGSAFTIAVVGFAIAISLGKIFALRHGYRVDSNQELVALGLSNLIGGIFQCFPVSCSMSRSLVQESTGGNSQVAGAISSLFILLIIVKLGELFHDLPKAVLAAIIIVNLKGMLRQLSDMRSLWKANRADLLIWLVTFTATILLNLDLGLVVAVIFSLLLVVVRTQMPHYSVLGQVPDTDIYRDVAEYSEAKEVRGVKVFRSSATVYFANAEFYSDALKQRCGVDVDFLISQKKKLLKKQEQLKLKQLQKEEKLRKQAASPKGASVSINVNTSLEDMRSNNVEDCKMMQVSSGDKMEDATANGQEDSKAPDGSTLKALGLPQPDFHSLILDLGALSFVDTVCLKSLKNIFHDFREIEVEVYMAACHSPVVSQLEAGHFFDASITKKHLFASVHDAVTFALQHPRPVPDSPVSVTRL
# Sequence of UniProt Q13043 (Q13043 whole entry, looked up): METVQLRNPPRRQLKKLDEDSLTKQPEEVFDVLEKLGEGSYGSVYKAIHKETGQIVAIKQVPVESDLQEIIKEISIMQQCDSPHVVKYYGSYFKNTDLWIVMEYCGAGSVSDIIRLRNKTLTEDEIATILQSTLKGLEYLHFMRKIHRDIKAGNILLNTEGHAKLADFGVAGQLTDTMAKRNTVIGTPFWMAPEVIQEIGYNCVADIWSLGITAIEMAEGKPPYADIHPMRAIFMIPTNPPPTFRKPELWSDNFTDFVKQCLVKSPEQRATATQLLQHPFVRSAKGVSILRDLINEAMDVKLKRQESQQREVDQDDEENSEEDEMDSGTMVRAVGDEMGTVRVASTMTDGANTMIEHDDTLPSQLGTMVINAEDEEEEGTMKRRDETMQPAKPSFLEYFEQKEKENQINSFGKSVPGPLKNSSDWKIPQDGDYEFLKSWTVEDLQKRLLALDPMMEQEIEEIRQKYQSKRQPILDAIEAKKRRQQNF
# Sequence of UniProt Q9BWW4 (Q9BWW4 whole entry, looked up): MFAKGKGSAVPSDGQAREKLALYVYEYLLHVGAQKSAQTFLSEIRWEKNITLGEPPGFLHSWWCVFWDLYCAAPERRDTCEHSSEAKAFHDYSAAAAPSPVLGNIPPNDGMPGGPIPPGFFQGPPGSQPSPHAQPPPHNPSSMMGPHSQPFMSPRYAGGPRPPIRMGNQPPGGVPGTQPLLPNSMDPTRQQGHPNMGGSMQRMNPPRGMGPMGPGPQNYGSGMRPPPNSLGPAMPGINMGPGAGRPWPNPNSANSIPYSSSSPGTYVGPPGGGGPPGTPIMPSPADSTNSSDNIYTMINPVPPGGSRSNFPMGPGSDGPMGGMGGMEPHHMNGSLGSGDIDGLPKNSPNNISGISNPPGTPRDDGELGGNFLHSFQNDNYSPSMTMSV
# Sequence of UniProt Q8N1S5 (Q8N1S5 whole entry, looked up): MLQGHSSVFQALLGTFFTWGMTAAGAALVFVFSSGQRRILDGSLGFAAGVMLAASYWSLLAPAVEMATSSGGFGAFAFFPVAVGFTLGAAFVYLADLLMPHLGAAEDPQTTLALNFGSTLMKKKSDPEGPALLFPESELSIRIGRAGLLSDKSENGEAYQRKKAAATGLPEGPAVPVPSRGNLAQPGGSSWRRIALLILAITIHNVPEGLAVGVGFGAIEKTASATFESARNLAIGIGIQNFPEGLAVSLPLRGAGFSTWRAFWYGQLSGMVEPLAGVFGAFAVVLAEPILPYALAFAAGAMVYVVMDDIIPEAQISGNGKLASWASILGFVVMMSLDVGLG
# Sequence of UniProt P05455 (P05455 whole entry, looked up): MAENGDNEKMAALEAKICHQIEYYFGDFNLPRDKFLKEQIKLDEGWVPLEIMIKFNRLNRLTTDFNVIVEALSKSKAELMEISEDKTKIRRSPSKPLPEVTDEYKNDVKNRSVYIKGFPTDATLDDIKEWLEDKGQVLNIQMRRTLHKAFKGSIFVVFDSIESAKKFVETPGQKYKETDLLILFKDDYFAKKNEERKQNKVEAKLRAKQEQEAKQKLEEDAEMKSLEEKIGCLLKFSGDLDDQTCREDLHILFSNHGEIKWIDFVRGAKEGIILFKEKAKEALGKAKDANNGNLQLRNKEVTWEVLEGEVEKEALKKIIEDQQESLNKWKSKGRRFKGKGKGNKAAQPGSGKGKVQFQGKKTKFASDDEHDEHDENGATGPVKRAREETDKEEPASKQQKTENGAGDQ
Target,log2 fold change [1],log2 fold change [2],log2 fold change [3],log2 fold change [4],log2 fold change [5]
SPATA5 (UniProt Q8NB90),-0.024,-0.005,0.026,0.008,0.02
SHC1 isoform 6 (UniProt P29353),0.019,0.006,0.056,0.087,0.25
SSB (UniProt E7ERC4),-0.137,0.12,0.186,-0.105,0.444
SLC38A10 (UniProt Q9HBR0),0.007,0.007,0.036,-0.053,-0.04
SLU7 (UniProt O95391),-0.015,0.041,0.045,-0.028,-0.16
SSBP3 (UniProt Q9BWW4),-0.113,-0.031,0.062,-0.06,-0.005
SNRPF (UniProt P62306),0.04,-0.084,-0.12,-0.103,-0.206
SRSF9 (UniProt Q13242),0.015,0.024,-0.076,0.06,-0.014
SPC25 (UniProt Q9HBM1),0.055,0.044,0.029,0.022,0.039
SNRNP40 (UniProt Q96DI7),0.023,-0.03,0.012,0,-0.002
STARD3 isoform 3 (UniProt Q14849),-0.015,0.007,0,-0.004,0
STK25 (UniProt O00506),-0.05,0.035,-0.062,0.053,-0.048
TARBP1 (UniProt Q13395),-0.108,-0.025,0.112,0.016,0.053
SSU72 (UniProt Q9NP77),0.014,0.017,0.078,0.004,-0.17
SLC27A4 (UniProt Q6P1M0),0.106,-0.006,0.054,-0.002,0.121
SPATA5L1 (UniProt Q9BVQ7),-0.019,0.036,0.006,-0.007,-0.039
SMAD9 (UniProt O15198),0.102,-0.074,0.058,-0.099,0.042
SPNS1 (UniProt Q9H2V7),0.05,0.017,0.023,-0.076,-0.019
SOAT1 (UniProt P35610),0.041,-0.002,-0.008,0.282 (active),-0.06
SSB (UniProt P05455),-0.004,0.015,-0.009,0.012,0.068
SMAP2 (UniProt Q8WU79),0.02,-0.002,0.029,0.049,0.02
SMC4 (UniProt Q9NTJ3),-0.033,0.003,-0.011,-0.005,0.055
SLC26A6 (UniProt Q9BXS9),-0.053,0.067,0.011,-0.556,-0.096
SH3GL3 isoform 3 (UniProt Q99963),0.024,0.033,0.133,-0.169,-0.416
SPA17 (UniProt Q15506),0.057,-0.064,-0.006,-0.132,-0.364
SORBS3 (UniProt O60504),0.047,0.081,-0.049,0.028,0.022
STK24 (UniProt B4DR80),-0.025,0.003,-0.041,-0.019,-0.055

Target,log2 fold change [1],log2 fold change [2],log2 fold change [3],log2 fold change [4],log2 fold change [5]
SRSF2 (UniProt Q01130),0.023,-0.011,0,-0.058,-0.129
SPR (UniProt P35270),0.113,-0.031,-0.027,-0.034,-0.067
SOX5 (UniProt P35711),-0.092,-0.052,0.076,-0.005,0
TAPT1 (UniProt Q6NXT6),-0.004,-0.023,0.092,-0.07,-0.128
STK36 (UniProt Q9NRP7),-0.014,0.174,0.163,-0.43,-0.42
STK38 (UniProt Q15208),-0.089,-0.02,-0.014,-0.012,-0.066
SPHK1 isoform 2 (UniProt Q9NYA1),-0.014,-0.034,-0.038,-0.003,0.092
TAF1B (UniProt Q53T94),-0.073,0.071,0.499,-0.13,-0.008
STK4 (UniProt Q13043),-0.031,-0.098,-0.05,-0.029,-0.124
SMN1 (UniProt Q16637),0.083,-0.054,0.054,-0.012,0.024
SMIM8 (UniProt Q96KF7),0.061,0.044,0.004,0.047,-0.157
STK26 (UniProt Q9P289),-0.015,-0.015,0.008,-0.015,0.02
TARDBP (UniProt Q13148),-0.094,-0.012,0.067,-0.145,-0.041
SMC2 (UniProt O95347),-0.007,0.018,0.016,0.003,0.069
SHCBP1 (UniProt Q8NEM2),0.056,0.012,-0.032,-0.022,-0.039
SLC11A2 isoform 3 (UniProt P49281),-0.081,-0.017,0.016,-0.01,0.003
SLC39A11 (UniProt Q8N1S5),0.022,-0.041,0.063,0.186,0.036
STIM1 (UniProt Q13586),-0.048,-0.008,0.049,0.028,0.048
SPG11 (UniProt Q96JI7),-0.22,-0.253,0.015,0.067,0.006
SLC38A1 (UniProt Q9H2H9),0.055,-0.116,0.06,-0.116,-0.128
TANK (UniProt Q92844),0.04,-0.088,-0.023,-0.079,-0.025
STK11IP (UniProt Q8N1F8),0.002,0.072,0.019,0.019,0.015
SMARCAD1 isoform 2 (UniProt Q9H4L7),-0.006,-0.036,0.014,0.014,0.035
SH3BP2 isoform 4 (UniProt P78314),-0.05,0.211,-0.124,0.035,-0.021
SSNA1 (UniProt O43805),0.034,-0.038,0.009,-0.129,-0.075
SLC19A1 (UniProt P41440),0.017,-0.022,-0.056,-0.12,-0.176
